The supplement of paper PMC9262897, “Low-cost anti-mycobacterial drug discovery using engineered E. coli” (Nature Communications, 2022)
Counter-ions that a name gives are not always drawn. ± gives the standard deviation of the averaged measurements.

system: E. coli TESEC Alr+ wild-type control; test: growth (OD600 after 10 h); higher = more growth (less inhibition); details: compound 0.1 mM; raw OD600 reference: median of DMSO wells 0.49, cell-free background 0.052
Method: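 TESEC Mtb Alr E. coli (ΔaraC ΔtolC ΔentC Δalr ΔdadX, arabinose-inducible Mtb Alr) or the Alr+ wild-type control strain, grown in defined M9-fructose medium without D-alanine in 96-well plates with Prestwick library compounds at 0.1 mM and 1% DMSO. Low Alr induction is 0.1 µM arabinose and high induction is 10 mM arabinose.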

Q: How did the growth turn out when `C[C@]12CC[C@@H]3c4ccc(O)cc4CC[C@H]3[C@@H]1CC[C@@H]2O` [Estradiol-17 beta] was run?
A: 0.43 ± 0.017

Q: Which growth does the source give for `Nc1cc(-c2ccncc2)c[nH]c1=O` [Amrinone] here?
A: 0.446 ± 0.027

Q: `c1ccc2c(CC3=NCCN3)cccc2c1` [Naphazoline hydrochloride] was tested. Which growth did it give?
A: 0.549 ± 0.075

Q: For `CC1(C)O[C@@H]2[C@@H](CO[C@@]3(COS(N)(=O)=O)OC(C)(C)O[C@@H]23)O1` [Topiramate], which growth is on record?
A: 0.541 ± 0.075

Q: For `Cc1ccc(-c2cc(C(F)(F)F)nn2-c2ccc(S(N)(=O)=O)cc2)cc1` [Celecoxib], which growth is on record?
A: 0.425 ± 0.11

Q: With `O=c1oc2ccccc2c(O)c1Cc1c(O)c2ccccc2oc1=O` [Dicumarol] as the compound, how does the growth read?
A: 0.191 ± 0.025

Q: Which growth does the source give for `Cc1cccc(Nc2ccccc2C(=O)O)c1C` [Mefenamic acid] here?
A: 0.158 ± 0.011

Q: `CO/N=C(\C(=O)N[C@@H]1C(=O)N2C(C(=O)OC(C)OC(C)=O)=C(COC(N)=O)CS[C@H]12)c1ccco1` (stereo not given in full) [Cefuroxime axetil] was tested. Which growth did it give?
A: 0.427 ± 0.051

Q: `CNS(=O)(=O)Cc1ccc2[nH]cc(CCN(C)C)c2c1` [Sumatriptan succinate] was tested. Which growth did it give?
A: 0.441 ± 0.017

Q: Which growth does the source give for `Cc1c(N(C)CS(=O)(=O)O)c(=O)n(-c2ccccc2)n1C` [Dipyrone] here?
A: 0.473 ± 0.039

Q: For `CC(C)(C)NCC(O)COc1cccc2c1CCC(=O)N2` (stereo not given) [Carteolol hydrochloride], which growth is on record?
A: 0.649 ± 0.043

Q: How did the growth turn out when `Nc1ccc(S(=O)(=O)Nc2ccccn2)cc1` [Sulfapyridine] was run?
A: 0.449 ± 0.0039

Q: With `Cc1nc2n(c(=O)c1CCN1CCC(c3noc4cc(F)ccc34)CC1)CCCC2` [Risperidone] as the compound, how does the growth read?
A: 0.47 ± 0.027

Q: With `CN[C@H]1CC[C@@H](c2ccc(Cl)c(Cl)c2)c2ccccc21` [Sertraline] as the compound, how does the growth read?
A: 0.0502 ± 0.00068

Q: For `CC(=O)OCC(=O)[C@@]1(O)CC[C@H]2[C@@H]3CCC4=CC(=O)CC[C@]4(C)[C@H]3[C@@H](O)C[C@@]21C` [Cortisol acetate], which growth is on record?
A: 0.517 ± 0.032

Q: For `CC(C)c1nc(CN(C)C(=O)N[C@H](C(=O)N[C@@H](Cc2ccccc2)C[C@H](O)[C@H](Cc2ccccc2)NC(=O)OCc2cncs2)C(C)C)cs1` [Ritonavir], which growth is on record?
A: 0.362 ± 0.01

Q: With `C=Cc1c(C)c2cc3nc(cc4[nH]c(cc5nc(cc1[nH]2)C(C)=C5CCC(=O)O)c(CCC(=O)OC)c4C)[C@@]1(C)C3=CC=C(C(=O)OC)C1C(=O)OC.C=Cc1c(C)c2cc3nc(cc4[nH]c(cc5nc(cc1[nH]2)C(C)=C5CCC(=O)OC)c(CCC(=O)O)c4C)[C@@]1(C)C3=CC=C(C(=O)OC)C1C(=O)OC` (stereo not given in full) [Verteporfin] as the compound, how does the growth read?
A: 0.5678 ± 0.0038

Q: `OCCOCCN1CCN(C(c2ccccc2)c2ccc(Cl)cc2)CC1` (stereo not given) [Hydroxyzine dihydrochloride] was tested. Which growth did it give?
A: 0.45 ± 0.02

Q: For `CCOc1ccccc1OC(c1ccccc1)C1CNCCO1` (stereo not given) [Reboxetine mesylate], which growth is on record?
A: 0.542 ± 0.061

Q: Which growth does the source give for `NCCCCCC(=O)O` [Aminocaproic acid] here?
A: 0.463 ± 0.025

Q: With `C[C@H](CCC(=O)O)[C@H]1CC[C@H]2[C@@H]3C(=O)C[C@@H]4CC(=O)CC[C@]4(C)[C@H]3CC(=O)[C@]12C` [Dehydrocholic acid] as the compound, how does the growth read?
A: 0.569 ± 0.034

Q: `CC(C)[N+](C)(CCOC(=O)C1c2ccccc2Oc2ccccc21)C(C)C` [Propantheline bromide] was tested. Which growth did it give?
A: 0.644 ± 0.057

Q: Which growth does the source give for `O=C(O)c1cc(/N=N/c2ccc(S(=O)(=O)Nc3ccccn3)cc2)ccc1O` [Sulfasalazine] here?
A: 0.473 ± 0.032

Q: For `COc1ccc(CN2CCN(C(c3ccc(F)cc3)c3ccc(F)cc3)CC2)c(OC)c1OC` [Lomerizine hydrochloride], which growth is on record?
A: 0.233 ± 0.0047

Q: With `O=C1NCC2(CCN(CCc3ccccc3)CC2)O1` [Fenspiride hydrochloride] as the compound, how does the growth read?
A: 0.487 ± 0.054

Q: With `CCOC(=O)n1ccn(C)c1=S` [Carbimazole] as the compound, how does the growth read?
A: 0.607 ± 0.05

Q: For `O=C(OCCOCCO)c1ccccc1Nc1cccc(C(F)(F)F)c1` [Etofenamate], which growth is on record?
A: 0.0535 ± 0.0025

Q: How did the growth turn out when `CN1CCN2c3ccccc3Cc3ccccc3C2C1` (stereo not given) [Mianserine hydrochloride] was run?
A: 0.4446 ± 0.0027

Q: How did the growth turn out when `Cc1c(OCC(F)(F)F)ccnc1C[S+]([O-])c1nc2ccccc2[nH]1` (stereo not given) [Lansoprazole] was run?
A: 0.377 ± 0.011

Q: With `NCC[C@H](O)C(=O)N[C@@H]1C[C@H](N)[C@@H](O[C@H]2O[C@H](CN)[C@@H](O)[C@H](O)[C@H]2O)[C@H](O)[C@H]1O[C@H]1O[C@H](CO)[C@@H](O)[C@H](N)[C@H]1O` [Amikacin hydrate] as the compound, how does the growth read?
A: 0.0539 ± 0.00071

Q: For `NC(=O)OCC(O)COc1ccc(Cl)cc1` (stereo not given) [Chlorphensin carbamate], which growth is on record?
A: 0.523 ± 0.01

Q: Which growth does the source give for `COc1cc([S+](C)[O-])ccc1-c1nc2cccnc2[nH]1` (stereo not given) [Sulmazole] here?
A: 0.4254 ± 0.0034

Q: With `Cc1ccc(C)c(OCCCC(C)(C)C(=O)O)c1` [Gemfibrozil] as the compound, how does the growth read?
A: 0.41 ± 0.018

Q: Which growth does the source give for `N=C(N)NC(=O)c1nc(Cl)c(N)nc1N` [Amiloride hydrochloride dihydrate] here?
A: 0.497 ± 0.071

Q: `NS(=O)(=O)c1cc(C(=O)O)cc(N2CCCC2)c1Oc1ccccc1` [Piretanide] was tested. Which growth did it give?
A: 0.444 ± 0.0057

Q: How did the growth turn out when `C[C@H](CS)C(=O)N1CCC[C@H]1C(=O)O` [Captopril] was run?
A: 0.475 ± 0.059

Q: `CC(C)NNC(=O)c1ccncc1` [Iproniazide phosphate] was tested. Which growth did it give?
A: 0.496 ± 0.095

Q: How did the growth turn out when `Nc1nc(=O)n([C@@H]2CS[C@H](CO)O2)cc1F` [(-)-Emtricitabine] was run?
A: 0.572 ± 0.0088

Q: `OCCN1CCN(CC/C=C2/c3ccccc3Sc3ccc(Cl)cc32)CC1` [Zuclopenthixol dihydrochloride] was tested. Which growth did it give?
A: 0.049 ± 0.0005

Q: `O=C(O)CCCC[C@@H]1SC[C@@H]2NC(=O)N[C@@H]21` [Biotin] was tested. Which growth did it give?
A: 0.615 ± 0.056
